In PubChem BioAssay (NCI) one finds growth data, which are given here for eight compounds.

Several values for one entry are separate records, joined by “and”; a condition that tells them apart may be missing. Equal values may be shown once. About 83,000 compounds went through this panel and 20% of them were active in at least one assay; those are over-represented in the sample as a whole.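 96-well plates, one dose, 48 hours. Percent growth reported; active if below 10.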 Activity calls are given as the source filed them.

Holding throughout (assay): NCI-60 one-dose screen, 48 h (100 = growth as untreated, 0 = no growth, -100 = all killed)
One assay concerns MOLT-4 leukemia. To be noted: 10 µM.
For another assay, the system named is SR leukemia. The note with it: 10 µM.
In the next assay the test system is OVCAR-8 ovarian. To be noted: 10 µM.
A further assay deals with OVCAR-5 ovarian. To be noted: 10 µM.
A further assay deals with OVCAR-4 ovarian. The note with it: 10 µM.
Another assay relates to SK-OV-3 ovarian. To be noted: 10 µM.
The next assay relates to IGROV1 ovarian. To be noted: 10 µM.
The subject of the next assay is OVCAR-3 ovarian. To be noted: 10 µM.
A further assay deals with HS 578T breast. To be noted: 10 µM.
A further assay relates to NCI/ADR-RES ovarian. The note with it: 10 µM.
In a further assay the test system is BT-549 breast. The note with it: 10 µM.
The test system of another assay is MDA-MB-435 melanoma. To be noted: 10 µM.
The subject of a further assay is SW-620 colon. To be noted: 10 µM.
A further assay concerns MCF7 breast. To be noted: 10 µM unless noted.
The subject of a further assay is HCT-116 colon. To be noted: 10 µM.
Another assay has as its system HCC-2998 colon. To be noted: 10 µM.
In a further assay the test system is KM12 colon. To be noted: 10 µM.
A further assay has as its system RPMI-8226 leukemia. To be noted: 10 µM.
For a further assay, the system named is T-47D breast. To be noted: 10 µM.

Regarding `[Cl][Sn]([c]1ccccc1)([c]1ccccc1)[c]1ccccc1`, the growth in the assay with MOLT-4 leukemia was -7.21% (active); in the assay on SR leukemia, -21% (active); with OVCAR-8 ovarian it was -74.5% (active); with OVCAR-5 ovarian, -84.1% (active); in the assay on OVCAR-4 ovarian, -88.9% (active); in the assay on SK-OV-3 ovarian it was -97.3% (active). Moreover, the growth was -76.8% (active) in the assay with IGROV1 ovarian; -94.2% (active) in the assay on OVCAR-3 ovarian; 0.581% (active) in the assay on HS 578T breast; -37.7% (active) with NCI/ADR-RES ovarian; -83.1% (active) in the assay with BT-549 breast; -83.9% (active) in the assay on MDA-MB-435 melanoma. The growth in the assay on SW-620 colon is -56.2% (active); in the assay on MCF7 breast, -81.1% (active); with HCT-116 colon it was -97.3% (active); in the assay with HCC-2998 colon, -83.9% (active); with KM12 colon, -71.3% (active).

Regarding `C/C(=C\c1ccc(Cl)c(Cl)c1)[N+](=O)[O-]`, the growth in the assay with MOLT-4 leukemia is 4.34% (active) and 79.2% (inactive); in the assay with SR leukemia, 12.3% (inactive) and 88.6% (inactive); with RPMI-8226 leukemia, -10.7% (active) and 91.3% (inactive); in the assay on OVCAR-8 ovarian, 11.9% (inactive) and 90.8% (inactive); in the assay with OVCAR-5 ovarian, 108% (inactive) and 104% (inactive); in the assay on OVCAR-4 ovarian it was -42.5% (active) and 114% (inactive). Moreover, the growth with SK-OV-3 ovarian was 108% (inactive) and 96.6% (inactive); in the assay on IGROV1 ovarian, -55.8% (active) and 111% (inactive); in the assay with OVCAR-3 ovarian, -97.7% (active) and 107% (inactive); in the assay on HS 578T breast, 82.8% (inactive) and 103% (inactive); with NCI/ADR-RES ovarian, 30.8% (inactive) and 93.2% (inactive); with T-47D breast, -79.3% (active) and 57.7% (inactive). The growth in the assay with MDA-MB-435 melanoma was 126% (inactive); in the assay on SW-620 colon it was -89.1% (active) and 98.6% (inactive); in the assay with MCF7 breast, -85.1% (active) and 80.6% (inactive); in the assay with HCT-116 colon, -91.5% (active) and 88.2% (inactive); in the assay on HCC-2998 colon it was 99.6% (inactive) and 100% (inactive); in the assay with KM12 colon it was -35.5% (active) and 98.3% (inactive).

For `CC[C@@]1(O)C[C@H](OC2CC(N(C)C)C(O)C(C)O2)c2c(cc3c(c2O)C(=O)c2c(O)ccc(O)c2C3=O)[C@H]1C(=O)OC` (stereo partly specified), the growth in the assay with MOLT-4 leukemia is -19.5% (active); with SR leukemia, -18.2% (active); with RPMI-8226 leukemia it was -32.6% (active); in the assay with OVCAR-5 ovarian it was -87% (active); in the assay with OVCAR-4 ovarian it was -44.2% (active); with SK-OV-3 ovarian, -68.9% (active). For the same compound, the growth with IGROV1 ovarian is -68.3% (active); with OVCAR-3 ovarian it was -41.6% (active); in the assay on NCI/ADR-RES ovarian it was -64.1% (active); with T-47D breast it was -42% (active); with BT-549 breast, -80.2% (active); in the assay on MDA-MB-435 melanoma it was -95.7% (active). Also, the growth in the assay with SW-620 colon was -90.5% (active); with HCT-116 colon, -70.5% (active); in the assay with KM12 colon it was -58.1% (active).

On to `C=NCC#N`, for which the growth was 94.6% (inactive) and 107% (inactive) in the assay with MOLT-4 leukemia; 83.8% (inactive) and 108% (inactive) in the assay with SR leukemia; 92.4% (inactive) and 115% (inactive) in the assay on RPMI-8226 leukemia; 104% (inactive) and 108% (inactive) with OVCAR-8 ovarian; 98.8% (inactive) and 93.5% (inactive) in the assay with OVCAR-5 ovarian; 114% (inactive) and 108% (inactive) in the assay with OVCAR-4 ovarian. The growth with SK-OV-3 ovarian was 113% (inactive) and 96.6% (inactive); in the assay on IGROV1 ovarian, 110% (inactive) and 115% (inactive); in the assay on OVCAR-3 ovarian, 105% (inactive) and 119% (inactive); in the assay with HS 578T breast it was 124% (inactive); with NCI/ADR-RES ovarian, 102% (inactive) and 107% (inactive); with T-47D breast it was 98.8% (inactive) and 93.6% (inactive). Also, the growth in the assay with BT-549 breast was 103% (inactive) and 89.3% (inactive); with MDA-MB-435 melanoma, 100% (inactive) and 113% (inactive); with SW-620 colon, 100% (inactive) and 115% (inactive); with HCT-116 colon it was 98.2% (inactive) and 107% (inactive); with HCC-2998 colon, 100% (inactive) and 125% (inactive); in the assay with KM12 colon it was 99.4% (inactive) and 109% (inactive).

Consider `Cc1cc(C)c(C[N+](C)(C)C)c(C)c1C`, for which the growth is 3.91% (active) in the assay on MOLT-4 leukemia; 7.44% (active) in the assay with SR leukemia; -18.4% (active) with RPMI-8226 leukemia; 6.43% (active) in the assay on OVCAR-8 ovarian; 10.1% (inactive) in the assay on OVCAR-5 ovarian; 8.09% (active) with OVCAR-4 ovarian. The growth in the assay with SK-OV-3 ovarian was 7.37% (active); in the assay with IGROV1 ovarian it was 7.5% (active); in the assay on OVCAR-3 ovarian it was 11.4% (inactive); in the assay on HS 578T breast it was 0.977% (active); in the assay on NCI/ADR-RES ovarian it was 4.96% (active); with T-47D breast it was -0.376% (active). The growth in the assay on BT-549 breast is 7.59% (active); with MDA-MB-435 melanoma, 9.06% (active); in the assay on SW-620 colon, 8.53% (active); with HCT-116 colon, 7.93% (active); in the assay with KM12 colon, 7.87% (active).

Consider `CC1CCC2(OC1)OC1C(O)C3C4CCC5CC(OC6OC(CO)C(OC7OC(CO)C(O)C(OC8OCC(O)C(O)C8O)C7OC7OC(CO)C(O)C(OC8OC(CO)C(O)C(O)C8O)C7O)C(O)C6O)C(O)CC5(C)C4CCC3(C)C1C2C` (stereo unspecified), for which the growth with MOLT-4 leukemia is 28.8% (inactive); in the assay on SR leukemia, 9.36% (active); in the assay on OVCAR-5 ovarian, -62.6% (active); in the assay with OVCAR-4 ovarian it was -66.7% (active); in the assay on SK-OV-3 ovarian, -35.8% (active); with IGROV1 ovarian it was -47.7% (active). Moreover, the growth in the assay on OVCAR-3 ovarian was -83.1% (active); with NCI/ADR-RES ovarian it was -59.4% (active); in the assay with T-47D breast, 50.1% (inactive); with MDA-MB-435 melanoma, 47.5% (inactive); in the assay on SW-620 colon, 51.2% (inactive); with HCT-116 colon, -72% (active). Further, the growth with KM12 colon was 34.2% (inactive).

In the case of `CN(C)CC1(N)C(=O)NC(=O)NC1=O`, the growth in the assay on MOLT-4 leukemia was 99% (inactive); in the assay with RPMI-8226 leukemia it was 100% (inactive); in the assay on OVCAR-8 ovarian, 105% (inactive); in the assay on OVCAR-5 ovarian, 97.8% (inactive); in the assay on OVCAR-4 ovarian it was 103% (inactive); in the assay with SK-OV-3 ovarian, 98.2% (inactive). The growth in the assay with IGROV1 ovarian is 108% (inactive); in the assay on OVCAR-3 ovarian it was 113% (inactive); in the assay with HS 578T breast, 98.1% (inactive); in the assay with NCI/ADR-RES ovarian, 107% (inactive); in the assay on T-47D breast, 89.4% (inactive); in the assay with MDA-MB-435 melanoma, 103% (inactive). For the same compound, the growth with SW-620 colon is 106% (inactive); in the assay with HCT-116 colon, 92.9% (inactive); in the assay on HCC-2998 colon, 99.4% (inactive); in the assay on KM12 colon it was 101% (inactive).

Consider `N#CCc1ccccc1`, for which the growth is 97.9% (inactive) in the assay with MOLT-4 leukemia; 101% (inactive) with RPMI-8226 leukemia; 105% (inactive) with OVCAR-8 ovarian; 101% (inactive) with OVCAR-5 ovarian; 94.6% (inactive) in the assay on OVCAR-4 ovarian; 98.4% (inactive) in the assay with SK-OV-3 ovarian. For the same compound, the growth is 115% (inactive) in the assay on IGROV1 ovarian; 111% (inactive) in the assay on OVCAR-3 ovarian; 106% (inactive) in the assay on HS 578T breast; 103% (inactive) with NCI/ADR-RES ovarian; 103% (inactive) in the assay with T-47D breast; 91.7% (inactive) in the assay on BT-549 breast. Besides, the growth in the assay with MDA-MB-435 melanoma is 110% (inactive); in the assay on SW-620 colon, 100% (inactive); in the assay with HCT-116 colon it was 102% (inactive); with HCC-2998 colon, 106% (inactive); in the assay with KM12 colon it was 111% (inactive).
